In PubChem BioAssay:
Values without a mark were called inactive. No rule for the calls is given here.

Each compound was assayed against L-lactate dehydrogenase (Plasmodium falciparum (isolate CDC / Honduras)) (UniProt Q27743) (assay: PfLDH activity inhibition – cell lysate, 3D7 strain, counter-screen for P. falciparum growth inhibition project (AID 2304;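 also: 0% = vehicle and 100% = reference inhibitor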)). Conditions: P. falciparum 3D7 crude extract, LDH APAD/NBT absorbance; at 2 µM; hits give high values.
Sequence of L-lactate dehydrogenase (Plasmodium falciparum (isolate CDC / Honduras)) (Q27743 whole entry, looked up): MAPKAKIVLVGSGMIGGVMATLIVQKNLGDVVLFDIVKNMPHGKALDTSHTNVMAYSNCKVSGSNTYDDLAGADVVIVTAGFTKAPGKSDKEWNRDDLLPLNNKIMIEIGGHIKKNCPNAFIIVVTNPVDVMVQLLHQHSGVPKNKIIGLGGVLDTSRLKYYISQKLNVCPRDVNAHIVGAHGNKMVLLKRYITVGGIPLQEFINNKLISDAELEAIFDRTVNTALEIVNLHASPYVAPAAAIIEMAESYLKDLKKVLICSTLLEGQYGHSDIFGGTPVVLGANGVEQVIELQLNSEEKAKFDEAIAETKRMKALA

Q: Which inhibition does the source give for CC(=O)Nc1ccc(C(=O)Nc2cccc(-c3csc(-c4nc5ccccc5[nH]4)c3)c2)cn1 here?
A: Its inhibition is -3%.

Q: How did the inhibition turn out when c1nc2nc3c(c(Nc4ccc5c(c4)CCC5)n2n1)CCC3 was run?
A: Its inhibition is -5%.

Q: Cc1cc(N)c2cc(NC(=O)c3cc(C(F)(F)F)cc(C(F)(F)F)c3)ccc2n1 was tested. Which inhibition did it give?
A: Its inhibition is 5%.

Q: How did the inhibition turn out when Oc1cc2c(cc1CN1CCN(Cc3ccccc3F)CC1)CCC2 was run?
A: Its inhibition is -3%.

Q: How did the inhibition turn out when COc1ccc(Cc2c(C)nc3nc(N)nc(N)c3c2C)cc1 was run?
A: Its inhibition is 8%.

Q: Which inhibition does the source give for COCCn1c(-c2nc(-c3ccc(F)cc3)cnc2N)nc2ccccc21 here?
A: Its inhibition is -6%.

Q: For Cc1[nH]c(C)c(-c2ccc(OCCOc3ccc(C(F)(F)F)cn3)cc2)c(=O)c1Br, which inhibition is on record?
A: Its inhibition is 3%.

Q: How did the inhibition turn out when COc1cccc(OC)c1C(=O)Nc1cccc(-c2nn3ccccc3c2-c2ccnc(Nc3cccc(F)c3)n2)c1 was run?
A: The inhibition was 8%.

Q: With Cc1cnc2ccc(NS(=O)(=O)c3ccc4c(Cl)cccc4c3)cc2c1N1CCNCC1 as the compound, how does the inhibition read?
A: Its inhibition is 1%.

Q: With Cc1c(S(=O)(=O)Nc2cccc(CCN3CCCCC3CCN3CCCC3)c2)sc2ccc(Cl)cc12 (centres undefined) as the compound, how does the inhibition read?
A: The inhibition was 0%.

Q: For COc1cccc(Cc2c(C)nc3nc(N)nc(N)c3c2C)c1, which inhibition is on record?
A: Its inhibition is -2%.

Q: With COc1ccc(-c2cccc(NC(=O)c3cccc(Cl)c3)c2)cc1CN(C)CCN(C)C as the compound, how does the inhibition read?
A: Its inhibition is 4%.

Q: For O=C(/C=C/c1ccc(Cl)c(Cl)c1)NCCCCCN1CCC(CCNC(=O)C2(c3ccc(Cl)cc3)CC2)CC1, which inhibition is on record?
A: Its inhibition is -3%.

Q: For O=C(C=Cc1ccc(Cl)c(Cl)c1)NCCCCCN1CCC(CCCNC(=O)[C@@H]2C[C@H]2c2ccccc2)CC1, which inhibition is on record?
A: The inhibition was -1%.

Q: With N#Cc1cccc(C(=O)Nc2cccc(-c3ccc(CN4CCCC4)cc3)c2)c1 as the compound, how does the inhibition read?
A: Its inhibition is 1%.

Q: CN1CCN(c2nsc3ccc(-c4ccc(NC(=O)Nc5cc(C(F)(F)F)ccc5F)cc4)cc23)CC1 was tested. Which inhibition did it give?
A: The inhibition was -3%.

Q: How did the inhibition turn out when NC(=O)c1ccsc1NC(=O)CNC(c1ccc(F)cc1)c1cccs1 (centres undefined) was run?
A: Its inhibition is -2%.

Q: For CC(C)Nc1nc(NCCc2cnc[nH]2)nc(Nc2ccc(Oc3ccccc3)cc2)n1, which inhibition is on record?
A: The inhibition was 1%.

Q: With c1ccc(-c2cc(NCCCCNc3cc(-c4ccccc4)nc4ccccc34)c3ccccc3n2)cc1 as the compound, how does the inhibition read?
A: Its inhibition is 0%.

Q: For CCOC(=O)c1c(C)n(-c2ccccc2)c2ccc(O)cc12, which inhibition is on record?
A: Its inhibition is -4%.

Q: With CC(C)Nc1nc(NCCc2cnc[nH]2)nc(NCc2cccc3ccccc23)n1 as the compound, how does the inhibition read?
A: The inhibition was 2%.

Q: Which inhibition does the source give for CCc1cn2c3c(cc(C(=O)N[C@@H](Cc4ccccc4)[C@H](O)CNC4CC4)cc13)N(CC)S(=O)(=O)CC2 here?
A: Its inhibition is -3%.

Q: Fc1ccc2nc(-c3ccc(-c4ccc(CNCCc5cccnc5)cc4)s3)[nH]c2c1 was tested. Which inhibition did it give?
A: Its inhibition is -7%.

Q: With COc1cc(Cc2cnc(N)nc2N)cc(OC)c1OCCCCC(=O)O as the compound, how does the inhibition read?
A: Its inhibition is -4%.

Q: O=C(N[C@H]1CCN(Cc2ccc(OC3CCN(Cc4ccccc4)CC3)c(Br)c2)C1)c1ccc(Cl)c(Cl)c1 was tested. Which inhibition did it give?
A: The inhibition was -1%.

Q: For O=C(NCC1CCN(C/C=C/c2ccccc2)CC1)Nc1ccc(Oc2ccccc2)cc1, which inhibition is on record?
A: The inhibition was -3%.

Q: For COc1cccc2cc(C(=O)N[C@@H](CC(C)C)C(=O)N[C@H](/C=N/N(C)C(=O)OC(C)(C)C)CC(=O)OC(C)(C)C)oc12, which inhibition is on record?
A: Its inhibition is -8%.

Q: How did the inhibition turn out when CN1CCC(c2cc3c(cc2Br)CCN3C(=O)Nc2ccc(-c3ccncc3)c(Cl)c2)CC1 was run?
A: Its inhibition is -1%.

Q: With Cc1[nH]nc2cc(Nc3ccnc(Nc4ccc(CN5CCOCC5)cc4)n3)ccc12 as the compound, how does the inhibition read?
A: The inhibition was -4%.

Q: For CCC(C)NC(=O)CN1CN(c2ccccc2)C2(CCN(C(=O)c3ccc(C(C)(C)C)cc3)CC2)C1=O (centres undefined), which inhibition is on record?
A: Its inhibition is -4%.

Q: For c1ccc(-c2nc(Nc3nc4ccccc4[nH]3)[nH]c2-c2ccccc2)cc1, which inhibition is on record?
A: The inhibition was -5%.

Q: For Cc1ccc2c(c1[N+](=O)[O-])N=NCC2Oc1ccccc1 (centres undefined), which inhibition is on record?
A: The inhibition was -4%.

Q: Which inhibition does the source give for COc1ccc(-c2cnc3[nH]cc(-c4ccc(C(=O)O)cc4)c3c2)cn1 here?
A: Its inhibition is -1%.

Q: Which inhibition does the source give for c1ccc(CCNCc2ccc(-c3cccc(-c4nc5ccccc5[nH]4)c3)cc2)nc1 here?
A: The inhibition was 7%.

Q: With O=C(Nc1ccc(-c2cccc(-c3nc4ccccc4[nH]3)c2)cc1)Nc1ccsc1 as the compound, how does the inhibition read?
A: The inhibition was -7%.

Q: Which inhibition does the source give for COc1ccc2ncc(C#N)c(CCN3C[C@H](CNCc4ccccc4)[C@H](O)C3)c2n1 here?
A: The inhibition was 4%.

Q: Which inhibition does the source give for Oc1ccc2c(CNCCc3ccccc3)c(O)ccc2c1CNCCc1ccccc1 here?
A: The inhibition was -8%.

Q: With NC1=NC(c2ccccc2)N(OCc2ccccc2)C(N)=N1 (centres undefined) as the compound, how does the inhibition read?
A: The inhibition was -6%.

Q: O=C(Nc1ccc2c(c1)CCN2C1CCN(Cc2ccc(F)cc2Cl)C1)c1ccco1 (centres undefined) was tested. Which inhibition did it give?
A: The inhibition was 2%.
